Measurements: PubChem BioAssay
Where “and” joins values, the source holds several entries; their conditions need not be identical. Equal entries are not always repeated. Calls of active or inactive are those of the source.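 Rule for the calls, unless noted: active = thallium flux through the channel raised or lowered by more than 3 SD from vehicle-only wells, actives on both sides; inactive = the rest.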

Tests used:
[1] = polyglutamine-triggered caspase-3 activation inhibitors, cell-based (AID 1583); conditions: polyglutamine-induced caspase-3 activation, cell assay; stronger effect = higher value;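 tested at 10 µM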
[2] = suppressors of polyQ aggregation in yeast, 75Q-TubU reporter (AID 1593); conditions: Yeast 75Q polyglutamine aggregation reporter
[3] = inhibitors of mitochondrial cytochrome c release, biochemical, purified mitochondria (AID 1603); conditions: stronger effect = lower value;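 note: mouse liver mitochondria challenged with calcium chloride; signal normalized to the plate average as 100%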
[4] = inhibitors of polyQ protein aggregation (AID 1604); conditions: polyglutamine-induced protein aggregation inhibition assay; stronger effect = higher value; tested at 2.5 µM
[5] = enhancers of glutamate uptake in motor neurons, MN-1 cell line (AID 1612); conditions: MN-1 motor neuron cells, stronger effect = higher value;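 note: tested at 1 µM final; 0% = mean of DMSO vehicle wells on each plate; positive means more glutamate uptake than control and negative means less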
[6] = Cy5 fluorescence interference with SSB-bound oligo, artefact control for HCV NS3 helicase inhibitor project, biochemical, NIH Clinical Collection, E. coli SSB (AID 743268; call rule not given here)
[7] = tested on: Hepatitis C virus NS3 helicase; assay: HCV NS3 helicase inhibitors, primary screen, biochemical, fluorescence polarization, NIH Clinical Collection (AID 743270; call rule not given here); conditions: NS3 helicase binding to Cy5-dT15 DNA, stronger effect = higher value, concentration not given here
[8] = biological target: Single-stranded DNA-binding protein (Escherichia coli (strain K12)) (UniProt P0AGE0); assay: E. coli SSB displacement from DNA, counter-screen for HCV NS3 helicase inhibitor project, biochemical, fluorescence polarization, NIH Clinical Collection (AID 743271; in the data active = inhibition above about 28%); conditions: stronger effect = higher value, concentration not given here
[9] = fluorescence interference in NS3h assay format, artefact control for HCV NS3 helicase inhibitor project, biochemical, NIH Clinical Collection (AID 743272; call rule not given here;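 note: HCV NS3 helicase with a Cy5 labelled single stranded DNA probe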); conditions: fluorescence interference counterscreen, stronger effect = lower value
F380Y/beta4 = assay: modulators of BK channel variants, profiling panel, selectivity assay, cell-based, U2OS BacMam, thallium flux, beta subunits (AID 1259406); conditions: at 30 µM;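 note: initial slope of Thallos dye fluorescence rise after thallium is added; log ratio against the mean of 0.3% DMSO vehicle wells on the same plate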
[10] = biological target: Calcium-activated potassium channel subunit alpha-1 (Homo sapiens) + Leucine-rich repeat-containing protein 26 (Homo sapiens) (UniProt Q12791+Q2I0M4); assay: as above; conditions: F380Y/Slo1WT/gamma1, at 30 µM
R275C = assay: as above; conditions: at 30 µM
R275C/beta1 = assay: as above; conditions: at 30 µM
R275C/beta2Delta = assay: as above; conditions: at 30 µM
R275C/beta4 = assay: as above; conditions: at 30 µM
R275C/Slo1WT/beta2 = assay: as above; conditions: at 30 µM
[11] = viability rescue of complex I mutant cybrids, primary screen, cell-based, galactose medium, ATP luminescence (AID 1645843;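 active = z-score of at least 1.8 in each of two replicates, scored against plate mean and spread of sample wells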;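 note: positive z means more ATP and so rescue of galactose-driven cybrid death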); conditions: complex I mutant cybrid cells, 72 h, stronger effect = higher value

Chain of Calcium-activated potassium channel subunit alpha-1 (Homo sapiens) + Leucine-rich repeat-containing protein 26 (Homo sapiens) (Q2I0M4 whole entry, looked up, one chain of several): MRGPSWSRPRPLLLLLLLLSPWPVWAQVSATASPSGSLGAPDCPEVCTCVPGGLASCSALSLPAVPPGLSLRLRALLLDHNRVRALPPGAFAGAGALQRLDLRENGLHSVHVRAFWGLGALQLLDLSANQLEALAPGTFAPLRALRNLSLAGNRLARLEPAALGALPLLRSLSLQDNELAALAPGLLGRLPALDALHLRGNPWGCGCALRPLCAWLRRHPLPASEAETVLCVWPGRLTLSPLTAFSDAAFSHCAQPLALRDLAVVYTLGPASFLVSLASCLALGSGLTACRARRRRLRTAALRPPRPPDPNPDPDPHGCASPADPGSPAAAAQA

SMILES | inhibition [1] [%] | score [2] | cytochrome c release ratio [3] | inhibition of aggregation [4] [%] | glutamate uptake change [5] [%] | fluorescence ratio [6] | inhibition [7] | inhibition [8] | fluorescence ratio [9] | log fold change Tl+ flux (F380Y/beta4) | log fold change Tl+ flux [10] | log fold change Tl+ flux (R275C) | log fold change Tl+ flux (R275C/beta1) | log fold change Tl+ flux (R275C/beta2Delta) | log fold change Tl+ flux (R275C/beta4) | log fold change Tl+ flux (R275C/Slo1WT/beta2) | z-score [11]
CN=C(NC#N)NCCSCc1nc[nH]c1C | 15.1 | 1.08 | 1.04 | 58.9 | -5.55 | 0.98 (inactive) | -3.18% (inactive) | -2% (inactive) | 0.94 (inactive) | 0.031 (inactive) | 0.0464 (inactive) | 0.00692 (inactive) | -0.0361 (inactive) | 0.00462 (inactive) | 0.0223 (inactive) | 0.0339 (inactive) | 
O=C(C1CCCCC1)N1CC(=O)N2CCc3ccccc3C2C1 (configuration not stated) | 2.42 | 0.82 | 0.99 | 65.4 | 7.89 | 0.91 (inactive) | -5.91% (inactive) | -2% (inactive) | 0.91 (inactive) | 0.0341 (inactive) | -0.00263 (inactive) | -0.0164 (inactive) | 0.0419 (inactive) | -0.0208 (inactive) | 0.0526 (inactive) | 0.0259 (inactive) | 1.16 (inactive) and -1.2 (inactive) and 1.07 (inactive)
CC1(C)O[C@@H]2[C@@H](CO[C@@]3(COS(N)(=O)=O)OC(C)(C)O[C@@H]23)O1 |  |  |  |  |  | 1.04 (inactive) | -0.4% (inactive) | -6.26% (inactive) | 1.02 (inactive) | 0.0387 (inactive) | 0.0353 (inactive) | -0.04 (inactive) | 0.0176 (inactive) | 0.0245 (inactive) | -0.0182 (inactive) | 0.00527 (inactive) | -0.1 (inactive)
O=C(O)c1cccnc1 | 1.52 | 1.31 | 0.86 | 67.8 | -8.8 | 1.05 (inactive) |  |  | 0.99 (inactive) | 0.0275 (inactive) | -4.3e-05 (inactive) | 0.0183 (inactive) | -0.00198 (inactive) | 0.0288 (inactive) | 0.0274 (inactive) | -0.00368 (inactive) | 0.63 (inactive)
CC(C)C(=O)Nc1ccc([N+](=O)[O-])c(C(F)(F)F)c1 | 28.6 | 0.95 | 0.83 | 22.5 | -7.31 | 0.94 (inactive) | -1.36% (inactive) | 2.57% (inactive) | 0.88 (inactive) | -0.0805 (inactive) | -0.0492 (inactive) | -0.0976 (active) | -0.0165 (inactive) | 0.0539 (inactive) | -0.0876 (inactive) | -0.0286 (inactive) | -0.565 (inactive) and -0.735 (inactive) and -1.1 (inactive)
